# Gal4-VP16 FLuc = Gal4-VP16 reporter inhibition counter-screen | Drosophila S2 Gal4-VP16 UAS-luciferase, luminescence, 20 h | Potency, µM (titrated, usually from 53.6 µM), for the others: at the top dose activity, negative = inhibition, usual class: inhibitors | 310,000 compounds, 3.5% hits | AID 2546;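 further: Gal4-VP16 expression switched on by copper sulfate through the metallothionein promoter; potency means the concentration at half of the fitted maximal effect; nearly all actives have a fitted effect of over 50% in size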
# ELG1 repair inh = ELG1-dependent DNA repair inhibition. HEK293T ELG1-luciferase reporter, luminescence, 16 h; DNA damage induced by 5-fluorouridine. Potency, µM (top dose mostly 46.1 µM), inactives show top-dose activity change, negative = inhibition, hits mostly inhibitors. 330,000 compounds, 2.3% hits. AID 504467; further: potency means the concentration at half of the fitted maximal effect; nearly all actives have a fitted effect of over 55% in size
#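 Cells (2,000 per well) received 5-fluorouridine plus test compound or DMSO and were incubated 16 hr at 37 °C, 5% CO2. Luciferase activity was read by luminescence 30 min after ONE-Glo addition; signal suppression marked inhibition of damage-induced ELG1 function.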
# DT40 TDP1 CPT = DT40-hTDP1 cell growth loss with CPT; chicken DT40 Tdp1-/-;hTDP1 cells + 20 nM CPT, ATP luminescence, 48 h; Potency, µM (doses to about 46.2 µM), for the others: top-dose activity change, negative = growth inhibition, most hits filed as inhibitors; 420,000 compounds, 12% hits; further: potency means the concentration at half of the fitted maximal effect; nearly all actives have a fitted effect of over 55% in size
#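 Chicken DT40 Tdp1-/- cells stably complemented with human TDP1 were seeded at 400 cells/well in medium containing 20 nM camptothecin, exposed to pin-transferred compounds, and grown at 37 °C for at least 48 hr. Viability was read as ATP luminescence.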
# RORg inh = blocks mouse ROR gamma transcriptional activity; P51450; Drosophila S2 Gal4-RORgamma UAS-luciferase reporter, 20 h; Potency, µM (highest dose often 53.6 µM), for inactives: at the highest dose activity change, negative = inhibition, most hits filed as inhibitors; 310,000 compounds, 5.4% hits; AID 2551; further: potency means the concentration at half of the fitted maximal effect; nearly all actives have a fitted effect of over 60% in size
# Target sequence (P51450 whole entry, looked up, the tested form may be a part): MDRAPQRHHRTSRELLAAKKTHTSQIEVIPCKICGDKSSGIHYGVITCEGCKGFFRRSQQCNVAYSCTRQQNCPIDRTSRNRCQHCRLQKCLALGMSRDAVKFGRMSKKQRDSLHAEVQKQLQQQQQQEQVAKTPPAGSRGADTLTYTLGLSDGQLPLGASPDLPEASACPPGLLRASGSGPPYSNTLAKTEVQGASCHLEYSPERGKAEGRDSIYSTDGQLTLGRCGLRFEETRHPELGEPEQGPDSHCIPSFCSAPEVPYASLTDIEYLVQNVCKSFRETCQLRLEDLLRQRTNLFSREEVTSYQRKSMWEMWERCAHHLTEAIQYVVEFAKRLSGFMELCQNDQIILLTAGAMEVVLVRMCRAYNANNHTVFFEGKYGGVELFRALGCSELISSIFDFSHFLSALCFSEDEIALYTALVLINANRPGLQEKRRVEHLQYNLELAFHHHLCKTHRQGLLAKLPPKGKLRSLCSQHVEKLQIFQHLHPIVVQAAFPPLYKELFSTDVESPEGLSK
#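 Schneider cells (Drosophila), stable Gal4 DBD–ROR gamma + UAS-luc; 1 hr cmpd preincubation; Cu2+ induction 700 uM final; 20 hr ambient; luminescence.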
# DT40 TDP1 no CPT = qHTS for Inhibitors of human tyrosyl-DNA phosphodiesterase 1 (TDP1): qHTS in cells in absence of CPT | DT40 Tdp1-/- hTDP1 cells, no CPT, ATP luminescence, 48 h | Potency, µM (highest dose often 46.2 µM), for inactives: at the top dose activity change, negative = growth inhibition, actives largely listed as inhibitors | 420,000 compounds, 15% hits; further: potency means the concentration at half of the fitted maximal effect; nearly all actives have a fitted effect of over 55% in size
#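 DT40 Tdp1-/-;hTDP1 cells, no CPT (DMSO vehicle only), 400 cells/well; compounds pin-transferred; ≥48 hr, 37 °C; CellTiter-Glo 30 min RT dark, luminescence read.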
# IL1B secr inh = inflammasome signaling inhibition, IL-1 beta readout; activity change, % at 57.5 µM; 360,000 compounds, 4.7% hits; THP-1 LPS/ATP IL-1B secretion, AlphaLISA, 16 h; hits give low values; AID 743279; in the data active means activity change below about -50%; inconclusive means mostly about -30% to -49%
#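 Secreted IL-1B measured by AlphaLISA bead assay after 16 h compound exposure of THP-1 cells; compounds (final up to 57.5 uM) added 1 h before LPS (250 ng/mL) and ATP (1.25 mM) stimulation; lower signal means less secretion.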
# ELG1 FLuc counter = luciferase inhibition in cell-free luciferin readout for ELG1 hits; shares compounds with ELG1 repair inh; cell-free firefly luciferase luminescence counter-screen, ViewLux; Potency, µM (series often up to 46.1 µM), without a hit: top-dose activity change, negative = inhibition, most hits filed as inhibitors; 350 compounds, 3% hits; further: potency means the concentration at half of the fitted maximal effect
# ELG1-Luc inh = human ELG1 repair inhibition, luciferase-tagged ELG1 confirmation | 670 compounds, 68% hits | Potency, µM (highest dose often 46.1 µM), for inactives: top-dose activity change, negative = inhibition, usual class: inhibitors | shares compounds with ELG1 repair inh | HEK293T ELG1-luciferase levels, luminescence; cells co-treated with 5-fluorouridine | AID 624248; further: potency means the concentration at half of the fitted maximal effect; nearly all actives have a fitted effect of over 55% in size
# ELG1-Luc MMS = MMS-stimulated human ELG1 repair inhibition, confirmed; Potency, µM (top dose mostly 46.1 µM), for the others: at the highest dose activity change, negative = inhibition, hits mostly inhibitors; HEK293T luciferase-tagged ELG1 level, MMS stimulated; 670 compounds, 53% hits; shares compounds with ELG1 repair inh; AID 624249; further: potency means the concentration at half of the fitted maximal effect; nearly all actives have a fitted effect of over 60% in size
# ELG1 5-FU = confirmation of ELG1 repair inhibitors: viability with 5FU; cell viability with 5-FU, ELG1-dependent repair; 670 tested, under 10 active; Potency, µM (doses to about 46.1 µM), without a hit: at the top dose activity change, negative = viability loss, usual class: cytotoxic; shares compounds with ELG1 repair inh;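 further: ELG1-luc HEK293T cells cotreated with 5-fluorouridine at 10 µM final; potency means the concentration at half of the fitted maximal effect; viability measured 16 h after compound addition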
# ELG1 MMS cell = confirmation of ELG1 repair inhibitors: viability with MMS; 670 compounds, 33% hits; Potency, µM (top dose mostly 46.1 µM), for the others: at the top dose activity change, negative = viability loss, usual class: cytotoxic; shares compounds with ELG1 repair inh; Cell viability with MMS, ELG1-dependent DNA repair;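 further: ELG1-luc HEK293T cells co-treated with 10 µM MMS; potency means the concentration at half of the fitted maximal effect; viability read 16 h after compound addition; nearly all actives have a fitted effect of over 60% in size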
# ELG1 unstim viab = unstimulated viability counter-screen for ELG1 repair hits; AID 624252; shares compounds with ELG1 repair inh; Potency, µM (top dose mostly 45.9 µM), for inactives: top-dose activity change, negative = loss of viability, hits mostly cytotoxic; cell viability counter-screen, unstimulated, luminescence; 900 compounds, 8% hits;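 further: potency means the concentration at half of the fitted maximal effect; compound exposure lasted 16 hours before reading; nearly all actives have a fitted effect of over 55% in size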
# FLuc enzyme = firefly luciferase inhibition counter-screen | shares compounds with ELG1 repair inh | purified firefly luciferase, luminescence counter-screen | Potency, µM (series often up to 57.5 µM), inactives show at the top dose activity, negative = inhibition, most hits filed as inhibitors | 350 compounds, 10% hits | AID 624253; further: potency means the concentration at half of the fitted maximal effect
# * = called active by the depositor; u = inconclusive; x = no result shown; ! = not confirmed by another sample. Only some compounds are listed: those with a hit (about 21% of all), similar ones and a draw of the others. Unless noted, the call rests on the fitted dose curve; in most records, active means well fitted curve in the direction sought with a large enough effect; inconclusive means small, poorly fitted or top-dose-only effect, or another doubt; inactive means no such curve, though single readings can be large; an effect the other way counts as inactive or inconclusive. On the % scale 0 is the no-effect control and ±100 the full control effect.
SMILES,Gal4-VP16 FLuc,ELG1 repair inh,DT40 TDP1 CPT,RORg inh,DT40 TDP1 no CPT,IL1B secr inh,ELG1 FLuc counter,ELG1-Luc inh,ELG1-Luc MMS,ELG1 5-FU,ELG1 MMS cell,ELG1 unstim viab,FLuc enzyme
CCOc1ccc(S(=O)(=O)N(CC(N)=O)c2ccc(C)cc2)cc1,1.2%,12.6%,-22.3%,13.0%,-24.1%,3.9,x,x,x,x,x,x,x
CC(NC(=O)c1ccc2c(c1)N(Cc1ccc(Cl)cc1)C(=O)c1ccccc1S2(=O)=O)c1ccccc1 (configuration not stated),x,x,-25.9%,x,-19.5%,x,x,x,x,x,x,x,x
COc1ccc(CNC(=O)C(c2ccco2)N(Cc2cccs2)C(=O)Cc2cccs2)cc1 (configuration not stated),-7.7%,14.6µM*,u,21.3%,u,-51.7*,-17.1%,15.8µM*,15.8µM*,6.4%,-3.6%,-14.3%,-3.8%
Cn1nc(C(=O)Nc2nc3ccccc3[nH]2)ccc1=O,u,u,-10.6%,u,-14.2%,-21.2,x,x,x,x,x,x,x
O=C(Nc1ccc(N2CCCC2)c(Cl)c1)c1ccc([N+](=O)[O-])cc1,-5.1%,1.84µM*,-11.4%,17.6%,0.4%,-29.9,x,u,-13.9%,u,-4.6%,-3.1%,x
Cc1ccc(-c2cc(C(=O)NCc3cccs3)no2)cc1,8.0%,u,-2.1%,37.7%,-11.4%,-16.9,54.2%,x,x,x,x,9.2%,u
COc1cccc(-c2nc3c(c(SCC(=O)N4CCOCC4)n2)Cc2c(CO)cnc(C)c2O3)c1,-18.1%,4.61µM*,20.6µM*,19.0%,4.11µM*,-13.9,8.9%,3.15µM*,14.1µM*,u,u,u,-2.0%
COc1ccc(Cl)cc1NC(=O)C(C)OC(=O)c1ccc(NS(=O)(=O)c2ccc3[nH]c(=O)[nH]c3c2)cc1 (configuration not stated),0.9%,2.91µM*,-15.7%,31.6%,-7.8%,u,x,2.81µM*,3.0%,u,-2.4%,-4.9%,x
CCCC(=O)N1CCc2cc(OC)c(OC)cc2C1COc1ccccc1OC (configuration not stated),-10.9%,-8.1%,u,35.2%,18.4µM*!,-0.1,10.2%,8.89µM*,u,3.9%,u,-5.3%,-5.2%
CCNC(=O)Nc1nc2ccccc2s1,-0.8%,u,-1.0%,8.4%,8.4%,0.0,x,x,x,x,x,x,x
COc1cc(NC(=O)c2cc(-c3ccccc3)nc3c2cnn3C(C)C)cc(OC)c1OC,x,3.66µM*,13µM*,x,5.8µM*,-22.4,x,7.05µM*,u,u,u,25µM*,x
Oc1cc2cc(-c3csc(-c4ccc(F)cc4)n3)cc3c2n1CCC3,x,x,u,x,20µM*,x,x,x,x,x,x,1.3%,x
Cc1cc(-c2nnc(SCC(=O)c3ccc4c(c3)OCCO4)o2)no1,-8.2%,7.3%,7.1%,1.8%,7.6%,17.7,x,x,x,x,x,x,x
COc1ccc(C(=O)Nc2cnn(Cc3c(F)cccc3Cl)c2)cc1OC,-9.5%,u,u,0.0%,-25.2%,68.9,x,0.9%,34.3%,u,9.7%,4.9%,x
OC1OC[C@H](O)[C@H](O)[C@H]1O (some centres not stated),-7.5%,x,x,2.9%,x,x,x,x,x,x,x,x,x
Cc1ccc(-c2nc3c(c(SCC(=O)Nc4cccc(C(=O)O)c4)n2)Cc2cccc(C)c2O3)cc1,x,x,-1.1%,x,u,x,71.7%,76.3%,76.8%,6.7%,u,4.9%,u
CCc1ccc2nc(SCC(=O)Nc3ccccc3N3CCOCC3)c(C#N)cc2c1,-2.8%,u,4.61µM*,-8.9%,4.11µM*,9.2,4.3%,u,7.06µM*,-15.5%,11.2µM*,u,3.1%
O=C(NCCc1ccccc1)C(c1ccccc1F)N(C(=O)c1csnn1)C1CC1 (configuration not stated),6.0%,-2.3%,-26.8%,14.0%,u,-11.0,x,x,x,x,x,x,x
Cc1cc(C)nc(N/N=C/c2cccc([N+](=O)[O-])c2)n1,3.9%,13.2%,-21.3%,3.8%,-24.0%,7.1,x,x,x,x,x,x,x
O=C(Nc1ccc(F)cc1)C1CCC(CNc2c(N3CCCCC3)c(=O)c2=O)CC1 (configuration not stated),1.1%,0.1%,-20.0%,14.2%,-8.8%,-21.3,73.1%,u,6.5%,5.0%,-4.1%,-11.5%,-9.6%
CCc1ccccc1NC(=O)CN1CCN(CC(=O)Nc2cc(C)ccc2OC)CC1,0.8%,1.64µM*,u,34.5%,6.51µM*,-1.9,x,u,2.23µM*,7.1%,2.5µM*,-6.7%,x
O=C(Nc1cc(Br)ccc1O)c1cnn2c(C(F)F)cc(C3CC3)nc12,-0.7%,2.31µM*,-13.1%,22.9%,16.4µM*,6.1,x,0.996µM*,15.2%,u,-2.9%,u,x
CC1(C)Cc2c(C#N)c(SCc3ccccc3)nc(N3CCOCC3)c2CO1,-7.5%,2.31µM*,u,4.0%,u,-0.6,x,2.23µM*,-8.7%,u,10.7%,-9.4%,x

# Screening data from PubChem.
